# Data published in PubChem BioAssay (NCI).
# About 83,000 compounds went through this panel and 20% of them were active in at least one assay; those are over-represented in the sample as a whole.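 Method: cells in 96-well plates; compound added at one concentration; 48 h incubation; percent growth measured; values under 10 scored active.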 Activity calls are given as the source filed them.
# Test system: HL-60(TB) leukemia
# Assay: NCI-60 one-dose screen, 48 h (100 = growth as untreated, 0 = no growth, -100 = all killed)
# Conditions: 10 µM unless noted
row,Compound,growth
1,N#Cc1c(-c2ccc(Cl)cc2)nc(N/N=C/c2cccc(Br)c2)nc1N1CCOCC1,40.6% (inactive)
2,C=CCn1c2ccccc2c2c3c(c4c5ccccc5n(CC=C)c4c21)C(=O)N(O)C3=O,-39.5% (active)
3,CS(=O)(=O)N1CCc2c(-c3cnc(N)nc3)nc(N3CCOCC3)nc21,34.9% (inactive)
4,C=C(C)[C@@H]1CC[C@]2(c3ncc(C)o3)CC[C@]3(C)[C@H](CC[C@@H]4[C@@](C)(CCC#N)[C@H](C(=C)C)CC[C@]43C)[C@@H]12,-27.9% [100 µM] (active)
5,CCOC(=O)CN1/C(=N/c2sc3c(c2C(=O)OCC)CCN(C(=O)OCC)C3)SC(=O)/C1=C\C(=O)OC,79.9% (inactive)
6,CCCN(CCSSCCNc1nc(N(C)O)nc(N(C)O)n1)c1nc(N(C)O)nc(N(C)O)n1,88% (inactive)
7,COc1ccc(Nc2ccnc(NCCCNc3ccnc4cc(Cl)ccc34)n2)cc1,-68.6% (active)
8,Nc1cc2c(cc1Br)[nH]c(=O)c1ccccc12,91% (inactive)
9,O=C(CN1CCOCC1)Nc1ccc(Cn2nnc3c2C(=O)c2nnn(Cc4ccc(NC(=O)CN5CCOCC5)cc4)c2C3=O)cc1,-39.1% (active)
10,Cc1nc2ccccc2c(/C=C/c2ccccc2)c1C(=O)/C=C/c1ccccc1,23.1% (inactive)
11,C=C1C(=O)O[C@H]2[C@H]1CC/C(COC(=O)/C=C\C(=O)NCc1ccc(Cn3c(=O)sn(CCCl)c3=O)cc1)=C\CC[C@@]1(C)O[C@@H]21,-19.4% (active)
12,CSCC[C@@H]1C(=O)N(C)[C@H](C(C)(C)C)N1C(=O)c1ccccc1,110% (inactive)
13,O=C1/C(=C\c2ccc(F)cc2)CN(C(=O)c2ccccc2F)C/C1=C\c1ccc(F)cc1,-4.26% (active)
14,C=CCN1C(=O)/C(=c2\sc3n(c2=O)C2C(NN=3)N(CC)C(=O)N2CC)c2ccccc21 (stereo not given),-17.4% (active)
15,Cc1cc2c3c(cccc3c1)C(=O)c1ccccc1-2,101% (inactive)
16,COc1cc(C(=O)/C=C/c2cc(C(=O)c3cc(OC)c(OC)c(OC)c3)ccc2OC)ccc1N,3.92% (active)
17,C=C(C)[C@@H]1CC[C@]2(C(N)=O)CC[C@]3(C)[C@H](CC[C@@H]4[C@@]5(C)C/C(=C/c6ccco6)C(=O)C(C)(C)[C@@H]5CC[C@]43C)[C@@H]12,93.2% (inactive)
18,CN1CCN(CC(=O)Nc2nc3c(s2)Nc2cc(Cl)c(Cl)cc2NC3=O)CC1,81.9% (inactive)
19,C=C(C)[C@@H]1CC[C@]2(C(=O)NCCCO)CC[C@]3(C)[C@H](CC[C@@H]4[C@@]5(C)CCCNC(C)(C)[C@@H]5CC[C@]43C)[C@@H]12,34.1% (inactive)
20,O=C(Nc1nn2c(-c3cc(C(F)(F)F)cc(C(F)(F)F)c3)nnc2s1)C1CCCC1,-53.3% (active)

row,Compound,growth
1,C=C1c2c(Cl)ccc(O)c2C(O)=C2C(=O)[C@]3(O)C(O)=C(C(N)=O)C(=O)[C@@H](N(C)C)[C@@H]3[C@@H](O)[C@H]12,-24.8% (active)
2,CCCCCCCC(=O)SCC/C=C/[C@@H]1CC(=O)NCc2cccc(n2)C2=N[C@@](C)(CS2)C(=O)N[C@@H](C(C)C)C(=O)N1,24.7% (inactive)
3,O=C(Nc1cc(Cl)ccc1O)c1ccccc1Nc1ccnc(C(F)(F)F)c1,-38.1% (active)
4,O=C1c2ccccc2C(=O)c2c1oc1oc3c(c(=O)c21)c(=O)n(-c1ccccc1)c1ccccc31,7.05% (active)
5,CC(=O)Oc1ccc(C)cc1C,95% (inactive)
6,Cc1ccc(OCCn2c(C)nn(-c3ccc(Cl)cc3)c2=O)cc1,114% (inactive)
7,COc1ccc(-c2cc(-c3nnc(SC/C(=N\O)c4ccccc4)n3-c3ccccc3)c3ccccc3n2)cc1,94.3% (inactive)
8,Cc1ccc(/C(=N\N=C(N)N)c2ccccc2)cc1,-41.6% (active)
9,COc1cc2c(cc1OC)-c1cc(OC)c(OC)cc1C(CN(C)C)C2 (stereo not given),69.8% [100 µM] (inactive)
10,CCCCNC(=O)c1ccc2c(c1)nc(-c1ccccc1)n2C1CCCCC1,115% (inactive)
11,O=C(c1ccc(F)c(F)c1Nc1ccc(I)cc1F)N1CC(O)([C@@H]2CCCCN2)C1,-18.9% (active)
12,CCc1ccc(Oc2c(-c3ccc(OCc4ccc(Cl)cc4)cc3O)nn(C)c2C(F)(F)F)cc1,-36.9% (active)
13,CCOC(=O)Oc1c(OC)cc(C(=O)O[C@@H]2C[C@@H]3CN4CCc5c([nH]c6cc(OC)ccc56)[C@H]4C[C@@H]3[C@H](C(=O)OC)[C@H]2OC)cc1OC,-27.7% (active)
14,COc1cc(Nc2ncccc2NC(=O)c2cn(Cc3cccc(Oc4ccccc4)c3)nn2)cc(OC)c1,64.6% (inactive)
15,CCCCC[C@@H]1Cc2cc(O)c(C(=O)O)c3c2[C@H](C[C@@]2(CCCO2)O3)O1,86.5% (inactive)
16,N#Cc1ncc(-c2ccc(C(F)(F)F)cc2)c(NC2CCCCCC2)n1,6.7% (active)
17,CCCCCCCCO/N=C\c1c2c(O)c3c(O)c(C)c4c(c3c1O)C(=O)C(C)(O/C=C\C(OC)C(C)C(OC(C)=O)C(C)C(O)C(C)C(O)C(C)/C=C\C=C(\C)C(=O)N2)O4 (stereo not given),-10.2% (active)
18,CC(=O)Oc1cc(OC(C)=O)c2ccccc2c1OC(C)=O,23.3% (inactive)
19,Cc1cc(C(=O)Nc2cc(Oc3ccc4nc(NC(=O)C5CC5)cn4n3)ccc2C)n(C)n1,7.21% (active)
20,C=CCn1c(=O)c2cnc(Nc3ccc(N4CCN(C)CC4)cc3)nc2n1-c1cccc(C(C)(C)O)n1,-22.4% (active)
